Source: PubChem BioAssay (NCI)
Compounds without any hit were thinned out: in the full panel of roughly 83,000, 20% have a hit.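 The endpoint reported here, percent growth, reads 100 for growth as untreated, 0 for no net growth and -100 for all cells dead.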 Active and inactive are the calls of the source. Rule for the calls: active = growth percent below 10; inactive = the rest.

system: SK-MEL-28 melanoma; assay: NCI-60 one-dose screen, 48 h (100 = growth as untreated, 0 = no growth, -100 = all killed); settings: 10 µM unless noted

Row | SMILES | growth
1 | COc1cc2c(c(OC)c1OC)CCC(c1cccc(NC(=O)c3ccc(Br)cc3)c1)O2 (configuration not stated) | 89.7% (inactive)
2 | N#Cc1nc(-c2ccc(F)cc2)oc1S(=O)(=O)N1CCCCC1 | 102% (inactive)
3 | Clc1ccc(/C=N\N=C\c2ccc(Cl)c(Cl)c2)cc1Cl | 101% (inactive)
4 | C1CCC([PH+](C2CCCCC2)C2CCCCC2[PH+](C2CCCCC2)C2CCCCC2)CC1.[Au].[CH-]1CCCCC1C1CCCC[N-]1 (configuration not stated) | -83.2% (active)
5 | Cn1c(=O)c2nc(/C=C/c3ccccc3)c(=O)[nH]c2n(C)c1=S | 111% (inactive)
6 | COc1ccc(/C=C(\C#N)n2nnc3cc(Cl)ccc32)cc1 | 31.3% (inactive)
7 | O=C(CN1C(=O)NC2NC(=O)NC21)N/N=C/c1ccccc1[N+](=O)[O-] (configuration not stated) | 107% (inactive)
8 | CCN(CC)CC(O)COc1c(Br)c(Br)c(Br)c2c1OC(C)(C)C2 (configuration not stated) | 64% (inactive)
9 | CCCNc1nc2ccccc2c2c1S(=O)(=O)c1ccc(Cl)cc1C2=O | 32.8% (inactive)
10 | CS(=O)(=O)Nc1cncc(-c2ccc3ncnc(Nc4cncc(Cl)c4)c3c2)c1 | 81.6% (inactive)
11 | CN(C)c1ccc(C(=O)OCCCCCCl)cc1 | 103% (inactive)
12 | CN(C)c1ccc(-c2c(C#N)c(N)nn2C(=O)c2ccc(NC(=O)c3ccccn3)cc2)cc1 | 108% (inactive)
13 | COCCn1cc(-c2csc(-c3cn(C)c4ccc(Br)cc34)n2)c2cccnc21 | 74.9% (inactive)
14 | CC1(C)COB(OCC(C)(C)COB2OCC(C)(C)CO2)OC1 | 113% (inactive)
15 | Cc1c[n+](Cc2ccc3ccccc3c2)cn1Cc1ccc2ccccc2c1 | 4.48% (active)
16 | Cn1cc(-c2csc(-c3c[nH]c4ccccc34)n2)c2cnccc21 | -51.5% (active)
17 | CCOC(=O)C#Cc1c(C(=O)OCC)nnn1Cc1ccc([N+](=O)[O-])cc1 | 87% (inactive)
18 | CCn1cc(C(=O)O)c(=O)c2cc(F)c(N3CCN(CC(=O)Nc4ccc(S(=O)(=O)Nc5nccc(C)n5)cc4)C(C)C3)c(F)c21 (configuration not stated) | 107% (inactive)
19 | C=C1C(=O)O[C@H]2[C@H]1CC/C(COC(=O)/C=C\C(=O)NCc1ccc(Cn3c(=O)sn(CCI)c3=O)cc1)=C\CC[C@@]1(C)O[C@@H]21 | 40.4% (inactive)

Row | SMILES | growth
20 | CC1CN(S(=O)(=O)c2oc(-c3ccc(Cl)cc3)nc2C#N)CC(C)O1 (configuration not stated) | 97.9% (inactive)
21 | Cc1ccc(C)n1-c1ccccc1-n1c(C)ccc1C | 93.6% (inactive)
22 | CCCCCCC12CCC(=O)N1CCc1cncn12 (configuration not stated) | 112% (inactive)
23 | CNC(=O)c1[nH]cc(-c2ccc(OC)cc2)c1-c1cc(OC)c2c(c1OC)OCO2 | 101% (inactive)
24 | C#Cc1c2c(c(OC)c3c1OCO3)[C@H]([C@H]1OC(=O)c3c1ccc(OC)c3OC)N(C)CC2 | 95.1% (inactive)
25 | C=CCc1c(O)c(C(=O)/C=C/c2ccccc2)c(OC)c2ccoc12 | 64.6% (inactive)
26 | O=S(=O)(Nc1ccc(F)cc1F)c1ccc(-c2cnc(C3CC3)o2)cc1 | 63.5% (inactive)
27 | CN1CCN(c2cc(Nc3cc(C4CC4)[nH]n3)nc(Nc3ccc(CC(=O)NCc4cccc(F)c4)cc3)n2)CC1 | 25.8% (inactive)
28 | CC(C)(C)[Si](C)(C)OC1[C@@H](CNC(=O)NC(=O)NC(N)=O)O[C@@H](n2cnc3c(NC(=O)Nc4ccccc4)ncnc32)[C@H]1O[Si](C)(C)C(C)(C)C (some centres not stated) | 63.5% (inactive)
29 | COc1ccc(OC)c(-c2nc(SCC(=O)c3ccc(C#N)cc3)[nH]c(=O)c2C#N)c1 | 102% (inactive)
30 | COc1ccc(C(C)=O)cc1S(=O)(=O)Nc1c(N)nc(SC)[nH]c1=O | 109% (inactive)
31 | CCOC(=O)C1=C(N)Oc2c(sc3c(F)cccc23)C1c1ccc(O)cc1 (configuration not stated) | 46% (inactive)
32 | CCNCCNc1cc(-c2ccc(C(F)(F)F)cc2)c(C#N)c2nc3ccccc3n12 | -86.4% (active)
33 | Cn1cc(-c2ccc3nc(-c4ccc(CC(=O)ONc5cc(C(C)(C)C)on5)cc4)cnc3c2)cn1 | 44.4% (inactive)
34 | Cn1cc(C(=O)c2nc(-c3c[nH]c4ccccc34)no2)c2cc(F)ccc21 | 64.6% (inactive)
35 | COc1ccc(CNc2c3ccccc3nc3ccccc23)cc1 | 79.6% (inactive)
36 | O=[N+]([O-])c1cccc(-c2nc3cc4nc5ccccc5[nH]c4cc3n2)c1 | 113% (inactive)
37 | COc1c(C(=O)Nc2ccc(C)c(Br)c2)ccc2ccccc12 | 93.3% (inactive)
